Compound activity deposited in PubChem by National Center for Advancing Translational Sciences (NCATS).
Giardia killer – Giardia lamblia killing. AID 540267. activity change, % at 7.66 µM, hits read low. Giardia lamblia trophozoite viability. actives 0.15% (n = 340,000); in the data active = activity change below about -80%; inconclusive = between about -30% and that limit;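 also: parasites exposed to compound for two days anaerobically before the ATP read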
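Luminescent ATP signal served as the viability read-out, measured 15-30 min after adding ATP detection reagent to trophozoites that had been incubated with compounds for 48 hrs at 37 deg C anaerobically at 100 cells/well.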
TDP1 cell noCPT – qHTS for Inhibitors of human tyrosyl-DNA phosphodiesterase 1 (TDP1): qHTS in cells in absence of CPT; Potency, µM (highest dose often 46.2 µM), inactives show at the top dose activity change, negative = growth inhibition, actives largely listed as inhibitors; DT40 Tdp1-/- hTDP1 cells, no CPT, ATP luminescence, 48 h; actives 15% (n = 420,000); AID 686978, 2013; also: potency is read from the fitted curve at half-maximal effect; nearly all actives have a fitted effect of over 55% in size
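A cellular qHTS used chicken DT40 cells lacking endogenous Tdp1 but carrying stably transfected human TDP1. Compounds were applied without camptothecin, and cell growth kinetics were judged by ATP-dependent luminescence after ≥48 hr.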
TDP1 block – inhibitors of human tyrosyl-DNA phosphodiesterase TDP1; Q9NUW8; recombinant TDP1, AlphaScreen DNA substrate cleavage; Potency, µM (titrated, usually from 130 µM), without a hit: at the top dose activity change, negative = inhibition, usual class: inhibitors; actives 0.28% (n = 350,000); AID 485290; also: potency is read from the fitted curve at half-maximal effect; nearly all actives have a fitted effect of over 40% in size
Target sequence (Q9NUW8 whole entry, looked up): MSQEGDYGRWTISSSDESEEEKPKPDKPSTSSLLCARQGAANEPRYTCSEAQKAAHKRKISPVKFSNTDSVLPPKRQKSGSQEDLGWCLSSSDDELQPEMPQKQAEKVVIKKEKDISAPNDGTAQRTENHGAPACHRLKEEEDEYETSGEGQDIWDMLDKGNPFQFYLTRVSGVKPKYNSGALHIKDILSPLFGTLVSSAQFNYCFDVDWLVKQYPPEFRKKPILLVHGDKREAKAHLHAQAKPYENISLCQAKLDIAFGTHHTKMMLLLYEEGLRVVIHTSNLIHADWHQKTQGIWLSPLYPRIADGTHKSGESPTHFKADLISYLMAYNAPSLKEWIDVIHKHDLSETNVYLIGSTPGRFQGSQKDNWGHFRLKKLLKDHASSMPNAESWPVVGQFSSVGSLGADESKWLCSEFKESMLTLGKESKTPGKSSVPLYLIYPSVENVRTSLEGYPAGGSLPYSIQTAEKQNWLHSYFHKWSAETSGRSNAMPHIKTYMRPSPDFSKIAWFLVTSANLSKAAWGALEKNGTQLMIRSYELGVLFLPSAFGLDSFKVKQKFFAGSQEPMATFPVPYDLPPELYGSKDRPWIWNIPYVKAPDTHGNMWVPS
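Compounds were preincubated with Tdp1 (1 nM final) for 15 min at room temperature before substrate (15 nM final) started a 5 min reaction; beads (10 ug/ml final) were then added for 10 min before AlphaScreen detection.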
ELG1 DNA repair – blocks ELG1-dependent DNA repair in HEK293T cells; HEK293T ELG1-luciferase reporter, luminescence, 16 h; DNA damage induced by 5-fluorouridine; Potency, µM (series often up to 46.1 µM), inactives show top-dose activity change, negative = inhibition, usual class: inhibitors; actives 2.3% (n = 330,000); AID 504467; also: potency is read from the fitted curve at half-maximal effect; nearly all actives have a fitted effect of over 55% in size
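DMSO vehicle served as the neutral condition. Each well held 2,000 cells given 5-fluorouridine plus compound; after 16 hr at 37 °C/5% CO2, ONE-Glo was added and luciferase measured 30 min later.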
DT40 TDP1 CPT – DT40-hTDP1 cell growth loss with CPT; chicken DT40 Tdp1-/-;hTDP1 cells + 20 nM CPT, ATP luminescence, 48 h; Potency, µM (highest dose often 46.2 µM), inactives show top-dose activity change, negative = growth inhibition, usual class: inhibitors; actives 12% (n = 420,000); AID 686979; also: potency is read from the fitted curve at half-maximal effect; nearly all actives have a fitted effect of over 55% in size
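Cell growth measured by CellTiter-Glo luminescence after a minimum 48 h, 37 C compound exposure with 20 nM CPT in Tdp1-knockout DT40 cells stably expressing hTDP1, seeded 400/well; qHTS titration format.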
IL1B secr inh – blocks inflammasome-driven IL-1 beta release | actives 4.7% (n = 360,000) | activity change, % at 57.5 µM | THP-1 LPS/ATP IL-1B secretion, AlphaLISA, 16 h; stronger effect = lower value; in the data active = activity change below about -50%; inconclusive = mostly about -30% to -49%
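THP-1 cells pretreated 1 hr with compounds (up to 57.5 uM final), then stimulated with LPS (250 ng/mL final) plus ATP (1.25 mM final); secreted IL-1B measured by AlphaLISA after 16 hr, decreased signal indicating inhibition.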
Numbers without * were called inactive; i = inactive; ? = inconclusive; / = no result given; [ ] = remark or other dose. A selection: hits, their analogues and other compounds. The true share with any hit is near 19%. Unless noted, calls follow the shape of the dose curve; as a rule, active = well fitted curve in the direction sought with a large enough effect; inconclusive = small, poorly fitted or top-dose-only effect, or another doubt; inactive = no such curve, though single readings can be large; an effect the other way counts as inactive or inconclusive. % is scaled to controls: 0 for no effect and ±100 for the full control effect.

SMILES	Giardia killer	TDP1 cell noCPT	TDP1 block	ELG1 DNA repair	DT40 TDP1 CPT	IL1B secr inh
CC(=O)OCC1OC(C#CC(C)(C)C)C=CC1OC(C)=O (stereo not given)	/	/	6%[21 µM]	/	/	/
CCS(=O)(=O)N1CCc2cc(C(=O)Nc3cccc(C(C)=O)c3)ccc21	/	18µM*	11%	/	?	/
O=C(C[n+]1ccc(-c2ccccc2)cc1)Nc1ccc([N+](=O)[O-])cc1	-21	15µM*	/	-15%	10µM*	-19
O=C(COC(=O)/C=C/c1ccccc1Cl)NC1CCCC1	14	5%	0%	0%	-8%	-9
Cc1[nH]c2ccccc2c1C(c1ccccn1)N1CCC(C(N)=O)CC1 (stereo not given)	4	18µM*	8%	?	21µM*	-17
CN(C)c1ccc(/C=C2\C(=O)/C(=C/c3ccc(N(C)C)cc3)c3ccccc32)cc1	/	7.1µM*	/	/	?	/
CCc1nc(N2CCN(S(C)(=O)=O)CC2)c2c3c(sc2n1)CCCC3	2	?	6%	-16%	?	-5
Cc1onc(-c2ccccc2Cl)c1C(=O)OCC(=O)Nc1cccc(S(=O)(=O)N2CCOCC2)c1	5	?	-3%	?	?	-7
OC(c1ccccc1)(c1ccccc1)c1ccn[nH]1	-14	6%	0%	6%	-7%	33
CCOc1ccc(-c2cc3c(=O)n(CC(=O)NCc4ccccc4)ccn3n2)cc1	/	-16%	-1%	/	?	/
CCCN1CNc2c(c(=O)[nH]c(=S)n2CCc2ccccn2)C1	5	-26%	0%	/	-16%	/
COc1ccc(C(C(=O)NC2CCCC2)n2c(-c3cccs3)nc3ccccc32)cc1 (stereo not given)	/	?	/	/	?	0
CCCCCCCCCC[n+]1cccc2c3ccccc3ccc21	13	0.15µM*	6%	2.3µM*	0.33µM*	0
COc1ccc(CCNC(=O)c2coc3ccccc3c2=O)cc1OC	1	-28%	/	-23%	-21%	7
COc1ccccc1NC(=O)Cn1ncc2c1-c1ccccc1OC2	-13	?	7%	2%	15µM*	-22
CC(C)CCNC(=O)Nc1ccc2c(c1)N(C)C(=O)CS2	-7	?	6%	/	8%	-10
O=C(N/N=C1\CC(c2ccccc2)Oc2ccccc21)c1ccccn1 (stereo not given)	8	-9%	5%	15%	-3%	0
Cc1ccc(-c2cc3nc(-c4ccccc4)cc(C(F)(F)F)n3n2)cc1	/	-25%	/	/	-24%	/
Cc1ccc2nc(Nc3nc(C)cc(-c4ccccc4)n3)[nH]c(=O)c2c1	33	15µM*	-1%	?	21µM*	-2
COc1ccc(CNC(=O)C2CCN(c3nnc(-n4cccc4CNc4ccc(C)cc4)s3)CC2)c(OC)c1	/	13µM*	1%	/	16µM*	/
CCOC(=O)c1cc(C)sc1NC(=O)CSc1nnnn1C	28	-5%	3%	6%	-3%	12
CN(C)c1ccc(CN2CCC(C(=O)NC(c3ccc(Cl)cc3)c3cnccn3)CC2)cc1 (stereo not given)	/	16µM*	/	/	21µM*	?
CC(=O)OC1CC(C)(C)N(OC(=O)c2ccc(N)cc2)C(C)(C)C1	-3	-20%	-9%	-11%	?	24
CC(C)C1C(=O)N(Cc2cn(Cc3ccco3)nn2)CCS(=O)(=O)N1Cc1ccc(-c2cccc(N(C)C)c2)cc1 (stereo not given)	/	16µM*	/	/	?	-30
N/C(CS(=O)(=O)c1ccccn1)=N\OC(=O)c1ccc(Cl)cc1	-3	-22%	5%	?	6%	-8
SMILES	Giardia killer	TDP1 cell noCPT	TDP1 block	ELG1 DNA repair	DT40 TDP1 CPT	IL1B secr inh
Cc1cccc(C)c1NC(=S)Nc1ccc(F)cc1	3	-9%	3%	-5%	0%	10
COC(=O)/C(C#N)=C/c1cc(C)sc1C	-9	-23%	4%	-12%	9%	/
CCc1ccc2c(c1)/C(=N/OC)C(=O)N2	5	21µM*	4%	19%	?	-8
COc1ccc(CCN2C(=O)CN(C3CCCCCC3)C(=O)C2c2ccc(OC(C)C)c(OC)c2)cc1OC (stereo not given)	/	?	10%	/	?	/
Cc1ccc2c(c1)c(C)cc[n+]2Cc1ccccc1	4	2.9µM*	5%	-14%	2.6µM*	19
COc1ccc(C2CC(c3ccccc3)Oc3cc4c(cc32)OCO4)cc1 (stereo not given)	-8	/	20%	/	/	/
COc1ccc(N(Cc2cc3ccc(C)cc3[nH]c2=O)C(=O)C2CCCO2)cc1 (stereo not given)	-7	-3%	/	-7%	-3%	-8
Cc1cc(Nc2ccccc2Cl)n2nc(-c3ccco3)nc2n1	/	26µM*	-1%	/	?	/
COC(=O)[C@@]1(Cc2ccccc2)[C@H]2C(=O)N(C)C(=O)[C@H]2[C@H]2CN=C(SCC3CC3)N21	-10	-19%	-1%[56.1 µM]	1%	3.7µM*	-5
COc1ccc(-c2nc(SCC(=O)Nc3cccc(S(N)(=O)=O)c3)n[nH]2)cc1	-26	-12%	/	?	?	37
Cc1cccc(NC(=O)Cn2c(=O)n(Cc3ccc4c(c3)OCO4)c(=O)c3oc4ccccc4c32)c1C	/	7.3µM*	-5%	/	7.3µM*	/
O=C(NNc1c2ccccc2nc2ccccc12)c1ccc(O)cc1O	9	16µM*	11%	-21%	?	-51*
CCN(c1ccccc1)S(=O)(=O)c1ccc(C(=O)Nc2nnc(-c3ccco3)o2)cc1	-14	18µM*	9%	?	?	14
O=C(Nc1ccc(Cl)c([N+](=O)[O-])c1)C(Sc1ccccc1)c1ccccc1 (stereo not given)	10	?	0%	12%	?	-83*
N#Cc1ccc(-c2csc(NC(=O)c3cc(-c4cccs4)nc4ccccc34)n2)cc1	-13	?	/	?	?	?
COc1ccc(Cl)cc1NC(=O)Cn1c(=O)n(Cc2ccc(F)cc2)c(=O)c2cccnc21	/	9.2µM*	-2%	/	?	/
CC(=O)N1CCC2(CC1)OC(=O)C(C)=C2C(=O)Nc1ccccc1C(F)(F)F	/	-4%	1%	/	-1%	/
CCN(CC)c1cc2c(cc1F)c(=O)c(S(=O)(=O)c1cc(C)ccc1C)cn2Cc1ccccc1	/	18µM*	1%	/	?	/
